# Shown are actives, neighbours in structure and some others; about 13% of the full set was active somewhere.
# HCV inh: blocks hepatitis C virus; Huh7.5.1 HCVcc-Cre infection, luciferase reporter, 44 h; Potency, µM (series often up to 41.8 µM), for the others: top-dose activity change, negative = inhibition, most hits filed as inhibitors; 340,000 compounds, 3.4% hits; AID 651820; also: potency is read from the fitted curve at half-maximal effect
#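 Cells (1,000/well) were plated 4 h before compound, then infected with HCVcc-Cre virus (~0.5 moi). After 44 h further culture, infection was read as luciferase luminescence following a 15 min substrate incubation at room temperature.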
# Pf growth 96h: inhibits malaria parasite growth, 96 h; 320,000 compounds, 6.9% hits; P. falciparum luciferase reporter growth, 96 h; Potency, µM (series often up to 28.7 µM), without a hit: top-dose activity change, negative = inhibition, usual class: inhibitors; also: potency is read from the fitted curve at half-maximal effect
#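 Parasite growth measured via integrated firefly luciferase reporter in P. falciparum. Infected erythrocytes at 2% hematocrit, 0.05% parasitemia final were treated 96 hours at 37 C under 5% CO2, and luminescence was read.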
# Pf growth 48h: P. falciparum growth inhibition at 48 hours (one generation); P. falciparum luciferase growth in erythrocytes, 48 h; Potency, µM (highest dose often 28.7 µM), for the others: at the highest dose activity change, negative = inhibition, most hits filed as inhibitors; 310,000 compounds, 5.9% hits; also: potency is read from the fitted curve at half-maximal effect
#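 In quantitative HTS format, infected erythrocytes bearing luciferase-reporter parasites were treated for a single generation at 37 C. Luminescence after adding detection reagent served as the growth measure.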
# HCMV antiviral: inhibitors of human cytomegalovirus; HFF cells, HCMV-luciferase reporter, 72 h; hits give low values; AID 1259415; 410,000 compounds, 4.5% hits; activity change, negative = inhibition, % at 57.5 µM; in the data active = activity change below about -60%; inconclusive = no clear call, values can overlap the other calls; inactive = above about -39%
#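 Two-dose cell screen: HFF monolayers treated with compounds and infected with luciferase-expressing HCMV at 1 PFU/cell, 72 h at 37C, then lysed for luciferase measurement.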
# * hit, by the source's call; ? = inconclusive; · = not tested or not shown; [ ] = another dose, or the depositor's remark. Unless noted, calls follow the shape of the dose curve; as a rule, active = well fitted inhibition curve with a large enough effect; inconclusive = small, poorly fitted or top-dose-only effect, or another doubt; inactive = no such curve, though single readings can be large or run the other way. % is scaled to controls: 0 for no effect and ±100 for the full control effect.
SMILES,HCV inh,Pf growth 96h,Pf growth 48h,HCMV antiviral
Cn1c(=O)c2cc(NC(=S)NC3CCCCC3)ccc2n1Cc1ccc(Cl)cc1,·,·,·,-5.4
CCN1c2ccccc2-c2nc3ccccc3n2C1c1ccccn1 (stereo unspecified),?,?,?,-17.4
COc1ccc(Cc2cnc(N)nc2N)cc1OC,·,3.79µM*,2.39µM*,-1.5
O=C(NCCCCc1ccccc1)c1cccc(NC(=O)C2CCCCC2)c1,?,·,·,-8.2
CCn1ccc2cc(S(=O)(=O)N3CCCN(C(=O)NCCOC)CC3)ccc21,·,·,·,7.6
CCN(c1ccccc1C)S(=O)(=O)c1nnc(NC(=O)c2ccccc2C)s1,·,·,·,-7.6
O=C(Nc1ccncc1)c1ccc(-c2ccccc2)cc1,10µM*,?,-14.4%,-77.2*
CN1CCN(C2=Cc3ccccc3Sc3cc(F)c(F)cc32)CC1,11.2µM*,?,6.57µM*,7.7
COc1ccc(Cl)cc1NC(=O)C(C)NC(c1ccccc1)c1ccccc1 (stereo unspecified),?,2.94µM*,13.1µM*,-28.3
Cc1sc(NC(=O)/C=C/C(=O)O)c(C(N)=O)c1-c1ccc(C(C)(C)C)cc1,22.1%,167.0%,8.28µM*,?
CS(=O)(=O)N(CC(O)CON=C1c2ccccc2-c2ccccc21)c1ccc(F)cc1 (stereo unspecified),?,?,?,-19.8
CC(C)C1CCC(C(=O)NC(Cc2ccccc2)C(=O)O)CC1 (stereo unspecified),·,21.1%,1.5%,·
CCc1cc(=O)oc2cc(C)c(CN3CCCC(C)C3)c(O)c12 (stereo unspecified),?,?,2.08µM*,54.0
COc1ccccc1C1CCN(C(=O)c2ccc(C(C)(C)C)cc2)CC1,?,7.38µM*,11.7µM*,?
Cc1ccc(C(=O)N2N=C(c3ccc(NS(C)(=O)=O)cc3)CC2c2cccs2)cc1 (stereo unspecified),?,?,-3.3%[0.00184 µM],18.8
CCCCNS(=O)(=O)c1cc(-c2nn(C)c(=O)c3ccccc23)ccc1C,?,14.3%,13.1µM*,63.7
COc1cc2ccccc2cc1C(=O)Nc1ccc(CN2CCOCC2)cc1,6.31µM*,241.8%,23.8%,-2.5
CC1=C(C(=O)Nc2ccc(F)cc2)C(c2ccc(N(C)C)cc2)NC(=O)N1 (stereo unspecified),·,·,·,10.9
COc1ccc(NS(=O)(=O)c2cccc(C(=O)NCc3ccccc3CN3CCCC3)c2)cc1,11.2µM*,13.1µM*,13.1µM*,0.2
CCN1CCN(C(c2cccnc2)c2c(NC(=O)c3ccco3)sc(C)c2C)CC1 (stereo unspecified),?,4.65µM*,4.15µM*,5.4
CCOc1ccc(NC(=O)c2c(NCc3sccc3C)sc3c2CCCCC3)cc1,·,·,·,-8.1
CCc1cc(=O)oc2c(CN3CCCC3)c(O)c(Cl)cc12,18.6%,·,17.0%,5.1
COc1ccc(C)cc1S(=O)(=O)Nc1cccc(-c2ccc(N3CCCCCC3)nn2)c1,10µM*,?,-4.7%,-17.7
CCOc1ccc(NC(=O)c2cccc(NC3=NC4CS(=O)(=O)CC4S3)c2)cc1 (stereo unspecified),10.9%,8.28µM*,15.3%,1.7
C[N+]1(CC(COCc2ccccc2)OC(=O)Cc2ccccc2)CCOCC1 (stereo unspecified),21.4%,?,13.1µM*,-19.9
SMILES,HCV inh,Pf growth 96h,Pf growth 48h,HCMV antiviral
CCn1c(SCC(=O)Nc2cc(Cl)ccc2OC)nc2c([nH]c3ccccc32)c1=O,·,·,·,31.6
Cc1cccc(NC(=O)C(=O)NCC(c2cccnc2)N2CCOCC2)c1 (stereo unspecified),·,·,·,-1.5
C=CCn1c(NCc2ccc(OC)cc2O)nc2ccccc21,?,2.94µM*,?,28.8
COc1cccc2cc(S(=O)(=O)c3ccc(F)c(C)c3)c(=O)oc12,·,·,·,12.3
COc1cc(/C=N/n2c(=S)[nH]nc(C)c2=O)cc([N+](=O)[O-])c1O,0.9%,14.7µM*,64.0%,-4.0
O=C(Nc1nccs1)c1ccc(-c2ccc(F)c(Cl)c2)o1,22.4µM*,3.8%,?,18.2
Cc1nc(Oc2ccc(S(=O)(=O)N3CCOCC3)cc2Cl)c2c3c(sc2n1)CCCC3,-7.3%,13.1µM*,?,-33.2
O=C(Cc1cccc(F)c1)Nc1ccc2c(c1)CCC2,-2.3%,103.5%,35.2%,-98.2*
Cc1c(Nc2nc(-c3ccc(Cl)cc3)cs2)c(=O)n(-c2ccccc2)n1C,?,13.1µM*,-0.1%,?
C[C@H]1[C@@H](NC(=O)NCc2ccccc2)CC[C@@]23CCCN2C(=O)CCC[C@@H]13,·,·,·,-37.7
CCCn1c2ccccc2c2cnn(CC(=O)NCCc3ccc(OCC)cc3)c(=O)c21,·,·,·,-36.2
CN(N)c1nc(-c2ccccc2)nnc1C(F)(F)F,-13.6%,27.0%,20.2%,-104.5*
Cc1ccc(C(=O)SC2=NCCS2)cc1,10.3%,9.28µM*,11.2%,-39.7
C[C@H]1CN([C@@H](C)CO)S(=O)(=O)c2ccc(/C=C/c3ccccc3)cc2O[C@H]1CN(C)C(=O)NC1CCCCC1,·,·,·,-62.6*
CC(C)C[C@@]12C(=O)N(c3cccc(Br)c3)C(=O)N1[C@H](c1ccc(F)cc1)[C@@H]1C(=O)N(C3CCCCC3)C(=O)[C@@H]12,3.8%,?,1.85µM*,11.3
C[C@H]1CCCCO[C@H](CN(C)C(=O)C2CCCCC2)[C@@H](C)CN([C@@H](C)CO)C(=O)c2cc(NC(=O)NC3CCCCC3)ccc2O1,·,·,·,21.1
COc1ccc(N(C)C(=O)c2cc3c(s2)-c2ccc(Cl)cc2S(=O)(=O)C3)c(OC)c1,?,13.1µM*,?,?
CCCCCNS(=O)(=O)c1cc(C)ccc1OC,6.6%,11.7µM*,-11.2%,-1.3
CCCCCCCCN1C(=O)[C@H](CC(=O)NCc2ccc(C)o2)C[C@@]2(C(=O)OCC)CCC=C12,·,·,·,-5.1
CC(C)c1ccc(NC(=O)Cn2nnc(C(=O)NCc3ccco3)c2N)cc1,-0.5%,11.7µM*,28.5%,-15.5
O=C1COc2ccc(S(=O)(=O)N3CCN(c4cccc(C(F)(F)F)c4)CC3)cc2N1,?,36.5%,-15.2%,0.0
COc1ccc(Cn2c(=O)[nH]c3cc(C(=O)NC4CCN(Cc5ccccc5)CC4)ccc32)cc1,10µM*,?,?,-22.9
Cc1ccc(Nc2c(-c3ccccn3)nc3ccc(Br)cn23)cc1,·,·,·,4.1
O=C(N[C@@H](Cc1ccccc1)C(=O)O)c1cccnc1,-9.3%,2.94µM*,·,13.7
Cc1c(NC(=O)c2c(F)cccc2F)c(=O)n(-c2ccccc2)n1C,7.6%,-20.0%,7.9%,-0.2
c1ccc(Cn2nnc3c(N4CCOCC4)ncnc32)cc1,12.5%,?,-14.2%,?
Cc1ccc(NC(=O)c2cc(=O)c3ccccc3o2)cc1S(=O)(=O)N1CCOCC1,?,4.65µM*,8.28µM*,-2.7
O=[N+]([O-])c1cc(/C=N\Nc2ccccn2)ccc1Cl,?,7.38µM*,23.7%,-8.3
CCCCCOC(=O)C1C(c2ccccc2)C(C(=O)O)C1c1ccccc1 (stereo unspecified),23.9%,?,-6.6%,-93.1*
COc1cccc(CN2CCN(C(=O)C3CCC(=O)N(C4CCCC4)C3)CC2)c1 (stereo unspecified),27.2%,-21.0%,?,?

# Bioassay records (PubChem)
